HPGD inh = blocks human HPGD enzyme activity; P15428; purified HPGD, NADH fluorescence kinetic, PGE2 substrate; actives 4.3% (n = 150,000); Potency, µM, for the others: top-dose activity change, negative = inhibition, most hits filed as inhibitors; note: potency is the fitted concentration of half-maximal effect
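20 nM HPGD preincubated 15 min at room temperature with compound in 50 mM Tris-HCl pH 8, 0.01% Tween 20. Started with 1 mM NAD+ and 30 uM prostaglandin E2; NADH fluorescence (360/450 nm) read 5 times over 30-s intervals, last minus first.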
12-hLO inh = blocks human 12-lipoxygenase activity. P18054. purified 12-hLO, xylenol orange hydroperoxide absorbance. Potency, µM (doses to about 57.1 µM), inactives show at the highest dose activity change, negative = inhibition, hits mostly inhibitors. actives 0.12% (n = 150,000). AID 1452; active = well fitted inhibition curve with a large enough effect; inconclusive = small, poorly fitted or top-dose-only effect; note: potency is the fitted concentration of half-maximal effect; nearly all actives have a fitted effect of over 55% in size
Target sequence (P18054 whole entry, looked up): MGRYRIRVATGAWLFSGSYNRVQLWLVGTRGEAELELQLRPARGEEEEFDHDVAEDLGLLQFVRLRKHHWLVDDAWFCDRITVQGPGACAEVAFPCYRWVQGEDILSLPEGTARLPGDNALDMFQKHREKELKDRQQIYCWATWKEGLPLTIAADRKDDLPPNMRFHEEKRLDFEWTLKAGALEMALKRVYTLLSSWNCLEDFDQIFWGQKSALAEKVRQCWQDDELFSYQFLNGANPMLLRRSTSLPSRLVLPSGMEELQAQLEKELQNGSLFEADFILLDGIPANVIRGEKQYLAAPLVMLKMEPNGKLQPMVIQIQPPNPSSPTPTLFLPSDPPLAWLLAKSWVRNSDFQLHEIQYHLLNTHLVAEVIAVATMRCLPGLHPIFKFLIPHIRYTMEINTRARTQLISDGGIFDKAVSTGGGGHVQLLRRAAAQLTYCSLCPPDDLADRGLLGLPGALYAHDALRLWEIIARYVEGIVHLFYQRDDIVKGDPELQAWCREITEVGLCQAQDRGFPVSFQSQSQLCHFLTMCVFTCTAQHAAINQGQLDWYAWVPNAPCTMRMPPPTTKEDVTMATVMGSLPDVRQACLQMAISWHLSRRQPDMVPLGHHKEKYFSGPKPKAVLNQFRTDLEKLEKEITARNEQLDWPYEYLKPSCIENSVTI
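Lipoxygenase turnover measured by absorbance at 573 and 405 nm after Fe-XO development. Human 12hLO 150 nM, arachidonate 40 uM, pH 7.0 Hepes buffer with detergent; 15 min compound preincubation, 30 min reaction.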
PNC assembly inh = inhibitors of perinucleolar compartment assembly | PC3M PTB-GFP, PNC prevalence imaging, 16 h; stronger effect = lower value | activity change (PNC), negative = inhibition, % at 10 µM | actives 3.1% (n = 140,000) | AID 2417;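 active = readout at or below -70, meaning at least 70% loss of cells showing the perinucleolar compartment, a nuclear body marking cancer cells; inconclusive = readout between -30 and a set limit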;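 note: plate controls were DMSO wells for no effect and camptothecin positive control wells for full effect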
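Compounds are pinned in duplicate onto adhered PC3M cells stably expressing GFP-tagged PTB and incubated 16 h at 37 C. Cells are then fixed, nuclei stained with Hoechst, and PNC-positive cells counted.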
ALDH1A1 block = inhibitors of human aldehyde dehydrogenase 1A1; P00352; Purified ALDH1A1, NADH fluorescence, propionaldehyde substrate; Potency, µM (highest dose often 75.3 µM), for inactives: at the top dose activity, negative = inhibition, hits mostly inhibitors; actives 7.3% (n = 220,000);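 note: potency is the fitted concentration of half-maximal effect; plate controls were no enzyme wells and a reference inhibitor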
LMNA splice mod = changes lamin A minigene splicing in HeLa cells. HeLa LMNA splicing GFP/RFP minigene ratio, 48 h. Potency, µM (doses to about 46.1 µM), for inactives: top-dose ratio change, negative = inhibition, actives largely listed as inhibitors. actives 0.01% (n = 200,000). AID 1487; active = well fitted inhibition curve with a large enough effect in the signal ratio, with a control signal flat, not every such curve was filed as active; inconclusive = small, poorly fitted or top-dose-only effect, or effect the other way, or a change in a side signal; the % refers to the signal ratio; note: potency is the fitted concentration of half-maximal effect
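S3 HeLa cells stably expressing lamin A-EGFP splicing minigene plus DsRed2, 600 cells/well, 48 h compound exposure at 37C. Laser-scanning cytometry; analysed as GFP (500-530 nm)/RFP (575-640 nm) total intensity ratio; 0.5% DMSO vehicle.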
An asterisk follows results filed as active; [ ] = dose if it differs, or a comment. Compounds with a hit are over-represented: about 10% of the library has one in this group of screens. Unless noted, calls come from the whole dose curve; as a rule, active = well fitted inhibition curve with a large enough effect (not every such curve was filed as active); inconclusive = small, poorly fitted or top-dose-only effect, or another doubt; inactive = no such curve, though single readings can be large or run the other way. Unless noted, % is set by controls: 0 for no effect and ±100 for the full control effect.

`Cc1ccc(C)c(Sc2ccc(NC(=O)CCl)cc2)c1` gave HPGD inh -11%, 12-hLO inh -3%, PNC assembly inh -12, ALDH1A1 block 0.89µM* and LMNA splice mod inconclusive.
Screening CC(=C/c1ccco1)/C=N/NC(=O)Cc1cccn1C returned HPGD inh -26%, 12-hLO inh -6%, PNC assembly inh 42, ALDH1A1 block 25µM* and LMNA splice mod -5%.
Screening CCOc1ccc(-c2nonc2NC(=O)c2oc3ccc(F)cc3c2C)cc1 returned LMNA splice mod 5%[46 µM].
`COc1ccc(NC(=O)c2nn(C34CC5CC(CC(C5)C3)C4)cc2[N+](=O)[O-])cc1` gave HPGD inh -8%, 12-hLO inh 1%, PNC assembly inh 61, ALDH1A1 block 0.28µM* and LMNA splice mod inconclusive.
`COc1ccc(Cc2nnc(SCC(=O)N3CCCC(C)C3)o2)cc1` (stereo unspecified) gave ALDH1A1 block 0.89µM*.
For COc1ccccc1CNC(=O)CCS(=O)(=O)c1ccc2c(c1)oc(=O)n2C the results were LMNA splice mod 1%[46 µM].
For O=C(c1cccc(-c2nnc(-c3ccccc3)o2)c1)N1CCCCCC1 the results were HPGD inh 8.9µM*, 12-hLO inh 4%, PNC assembly inh inconclusive, ALDH1A1 block inconclusive and LMNA splice mod -15%.
Screening CCCCC#Cc1nc(NC)c2ncn([C@@H]3O[C@@H](CO)[C@H](O)[C@H]3O)c2n1 returned HPGD inh 4%, 12-hLO inh -2% and ALDH1A1 block -1%.
O=C(CSc1nc2ccccc2c(=O)n1Cc1ccco1)NCc1ccco1 was read as HPGD inh -21%, 12-hLO inh 2%, PNC assembly inh 84, ALDH1A1 block 25µM* and LMNA splice mod -12%.
`Cc1ccc(C2/C(=C(\O)c3cnn(-c4ccccc4)c3C)C(=O)C(=O)N2CCN(C)C)o1` (stereo unspecified) gave HPGD inh -20%, 12-hLO inh -8%, PNC assembly inh -30, ALDH1A1 block 2% and LMNA splice mod inconclusive.
For Cc1nc(C)c(/C(O)=C/c2nc3ccc([N+](=O)[O-])cc3oc2=O)o1 the results were ALDH1A1 block 0.4µM* and LMNA splice mod inconclusive.
Screening NC(=O)c1c(NC(=S)Nc2ccccc2)sc2c1CCCC2 returned ALDH1A1 block 7.9µM* and LMNA splice mod inconclusive.
For CCN(CC)c1ccc(NC(=O)Nc2ccccc2C(F)(F)F)cc1 the results were HPGD inh -8%, 12-hLO inh -18%, PNC assembly inh 8, ALDH1A1 block 4µM* and LMNA splice mod 12%.
COc1ccc(CCNC(=O)Cc2ccc([N+](=O)[O-])cc2)cc1OC was read as ALDH1A1 block -1%.
CC(NC(=O)COc1ccc(Br)cc1)C(=O)O (stereo unspecified) was read as HPGD inh -15%, 12-hLO inh 2%, PNC assembly inh 29, ALDH1A1 block 10µM* and LMNA splice mod 8%.
Screening O=C(NCc1ccccc1)C1=C[C@@H](c2coc3ccccc3c2=O)C[C@@H](OCc2ccc(CO)cc2)O1 returned ALDH1A1 block 7.9µM*.
For O=C(C1CCN(C2CCN(C/C=C/c3ccccc3)CC2)CC1)N1CCOCC1 the results were ALDH1A1 block 9%.
`Cn1c(=O)c(CCc2ccccc2)nc2cncnc21` gave HPGD inh -11%, 12-hLO inh 0% and ALDH1A1 block inconclusive.
CCOC(=O)N1CCC(=NNc2ncc(C(F)(F)F)cc2Cl)CC1 was read as ALDH1A1 block inconclusive and LMNA splice mod -10%[46 µM].
Cc1ccc(S(=O)(=O)N2CCCN(S(=O)(=O)c3ccc4ccccc4c3)CC2)cc1 was read as HPGD inh -15%, 12-hLO inh 6%, PNC assembly inh -100*, ALDH1A1 block -3% and LMNA splice mod inconclusive.
For COc1cc2c(cc1OC)C(C(=O)c1ccc(OC)c(OC)c1O)=NCC2 the results were HPGD inh inconclusive and ALDH1A1 block -7%.
`O=C(/C=C/c1ccc(F)cc1)NCc1ccco1` gave HPGD inh 25µM*, 12-hLO inh -20%, PNC assembly inh 11, ALDH1A1 block -3% and LMNA splice mod inconclusive.
Screening CCCC(=O)Nc1cccc(NC(=O)c2ccc3c(c2)OCO3)c1 returned HPGD inh -7%, 12-hLO inh -6%, PNC assembly inh 21, ALDH1A1 block 4% and LMNA splice mod -5%.
For COC(=O)c1cc(NC(=O)C2CC=CCC2C(=O)O)cc(C(=O)OC)c1 (stereo unspecified) the results were HPGD inh -7%, 12-hLO inh -10%, PNC assembly inh 29, ALDH1A1 block 13µM* and LMNA splice mod 1%.
CCCCC/C=C\C/C=C\CCCCCCCC(=O)NCCCC(=O)O was read as HPGD inh -1%, 12-hLO inh 1% and ALDH1A1 block 10%.
For Cc1ccc(CCNC(=O)CCn2nc(-c3ccc(Cl)cc3)ccc2=O)cc1 the results were LMNA splice mod -9%[46 µM].
O=C(Nc1ccccc1F)c1cnc(N2CCCCC2)c2ccccc12 was read as LMNA splice mod -2%[46 µM].
`Cc1ccc(OCCOCCN(C)C)c(Cl)c1` gave HPGD inh 4%, 12-hLO inh -1%, PNC assembly inh -96*, ALDH1A1 block -4% and LMNA splice mod 2%.
Cc1nn(-c2ccccc2)c2c1/C(=N/O)CC(C)(C)C2 was read as HPGD inh 1%, 12-hLO inh -4%, PNC assembly inh 2, ALDH1A1 block -4% and LMNA splice mod inconclusive.
Screening CCCCn1c(SC(C)C(=O)c2ccc(OC)cc2)nc2cc(S(N)(=O)=O)ccc21 (stereo unspecified) returned HPGD inh -16%, 12-hLO inh -5%, PNC assembly inh 12, ALDH1A1 block -10% and LMNA splice mod 14%.
For Cc1ccc(Cn2ccnc2SCC(=O)Nc2ccc3c(c2)OCCO3)cc1 the results were LMNA splice mod 6%[46 µM].
Screening O=C(CN1CCCCC1)N1CCN(C(=O)CN2CCCCC2)CC1 returned HPGD inh -4%, 12-hLO inh -5%, PNC assembly inh 1, ALDH1A1 block 2% and LMNA splice mod 2%.
O=C(CSc1ncnc2c1oc1ccccc12)N1CCCc2ccccc21 was read as HPGD inh -19%, 12-hLO inh 1%, PNC assembly inh inconclusive, ALDH1A1 block inconclusive and LMNA splice mod inconclusive.
Screening Brc1ccccc1-c1nnc(COc2cccc3cccnc23)o1 returned HPGD inh inconclusive, 12-hLO inh -4%, PNC assembly inh inconclusive, ALDH1A1 block inconclusive and LMNA splice mod -14%.
`O=C(CCNS(=O)(=O)c1cccc2nonc12)NC1CCCc2ccccc21` (stereo unspecified) gave HPGD inh -5%, 12-hLO inh 0%, PNC assembly inh inconclusive, ALDH1A1 block 14µM* and LMNA splice mod 7%.
Screening CCCCC1(CCCC)NC(=S)N(Nc2ccc(C)cc2)C1=O returned HPGD inh -10%, 12-hLO inh -8%, PNC assembly inh -90*, ALDH1A1 block -3% and LMNA splice mod -4%.
